“And” between values parts separate entries of the source, which are not always exact repeats. Equal values may be shown once. This is part of a sample that, as a whole, favours compounds with a hit. Of some 83,000 tested, about 20% had one in any assay.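 96-well plates, one dose, 48 hours. Percent growth reported; active if below 10.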 The source made the active and inactive calls.
system: HL-60(TB) leukemia; assay: NCI-60 one-dose screen, 48 h (100 = growth as untreated, 0 = no growth, -100 = all killed); conditions: 10 µM unless noted

Row | Compound | growth
1 | Cc1ccc2c(ccc3c[n+]4c5ccccc5ccc4n32)c1 | 2.59% (active)
2 | NCCSC(c1ccccc1)(c1ccccc1)c1ccccc1 | -17.3% (active)
3 | CC1=CSC2=NC(c3ccc(Cl)c(Cl)c3)=CC(c3ccc(Cl)cc3)N12 (stereo not given) | 47.7% (inactive)
4 | N#CC1=C(N)Oc2cc(N)ccc2C1c1ccc(F)cc1 (stereo not given) | 88.9% (inactive)
5 | Oc1c(Cl)cc(Cl)cc1C=NCC1CCC(CN=Cc2cc(Cl)cc(Cl)c2O)CC1 (stereo not given) | 73.9% (inactive)
6 | CC(=O)C1=C(O)C=C2Oc3c(C(=O)/C=C/c4c(Cl)cccc4Cl)c(O)c(C)c(O)c3[C@]2(C)C1=O | -39.3% (active)
7 | COc1ccc(CN2c3ccccc3Sc3ccccc32)cc1O | 21.1% (inactive)
8 | C=C1CCC2C3(C)COC(c4ccc(N(C)C)cc4)OC3CCC2(C)C1C/C=C1/C(=O)OCC1O (stereo not given) | 15.3% (inactive)
9 | NC(CSC(c1ccccc1)(c1ccccc1)c1ccccc1)C(=O)NCC(=O)O (stereo not given) | 55% (inactive)
10 | Cc1nn(-c2ccc(Cl)cc2)c(=O)n1CCn1cnc2ccccc21 | 102% (inactive)
11 | Oc1c(Cl)cc(Cl)c2ccc(Cn3cc(-c4cc(C(F)(F)F)cc(C(F)(F)F)c4)nn3)nc12 | -13.7% (active)
12 | NC(=S)N/N=C(\c1ccc(Br)cc1)C1CC1 | 65.6% (inactive) and 64.8% (inactive)
13 | COc1ccc(S(=O)(=O)Nc2cc(/C=C\c3cc(OC)c(OC)c(OC)c3)cc(OC)c2OC)cc1 | -42.1% (active)
14 | CCCCCCCCCCCC(=O)NCCCN(C)C | 83.7% (inactive)
15 | NC(=O)c1n[nH]n2c1nc(=O)c1c3c(sc12)CCCC3 | 99.9% (inactive)

Source: PubChem BioAssay (NCI)
